# Assay results published in PubChem BioAssay AID1813 (Broad Institute, 2009).
# Out of some 300,000 compounds screened, about 2,500 (0.83%) were called active. Cut-off read from the data, not from the text of the source: active = inhibition above about 60%; inconclusive = no clear call, values can overlap the other calls; inactive = below that. The sample as a whole holds a higher share of actives than the screen did.
# Test: 5' untranslated region of α-synuclein, MLPCN primary screen (AID 1813);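 note: H4 neuroglioblastoma cells stably carrying SNCA 5'UTR luciferase fusion; 0% = DMSO wells and 100% = positive control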
# Settings: alpha-synuclein 5'UTR reporter, inhibitor activity; hits give high values; tested at 7.5 µM
row,SMILES,inhibition
1,CC(=O)NN1C(=O)c2ccccc2NC1c1ccccc1 (stereo not given),19.3% (inactive)
2,Oc1ccc(Br)cc1/C=N/Nc1ccccn1,66.4% (active)
3,O=C(c1ccc(F)cc1)N1CCC(n2nnc3ccccc32)CC1,6.11% (inactive)
4,O=C1CCCc2c1[nH]c1ccc(Br)cc21,89% (active)
5,CN1C(=O)/C(=C/c2ccc(C(=O)NC3CCCC3)cc2)Oc2ccccc21,-48% (inactive)
6,C=CCNC(=O)/C=C/c1ccc(C(C)C)cc1,-129% (inactive)
7,Cc1ccccc1NCC(=O)N/N=C\c1ccc([N+](=O)[O-])s1,-43.2% (inactive)
8,CC(=O)c1ccc(S(=O)(=O)N2CCN(c3nc4c(C)c(C)ccc4cc3C#N)CC2)cc1,15.2% (inactive)
9,O=c1[nH]c(NCCO)nnc1Cc1ccc(Cl)cc1,6.74% (inactive)
10,Cc1cc(OCc2ccc(C(=O)Nc3ccc(C(=O)O)cc3)o2)ccc1Cl,32.2% (inactive)
11,CCCOc1ccc(C(=O)CCC(=O)OC(C)C(=O)Nc2ccc(NC(C)=O)cc2)cc1 (stereo not given),-18.6% (inactive)
12,CCCc1nc(N2CCN(C)CC2)c2sc(=S)n(-c3ccccc3)c2n1,2.12% (inactive)
13,CC[C@H]1CN2CCc3cc(OC)c(OC)cc3[C@@H]2C[C@@H]1C[C@H]1NCCc2cc(OC)c(OC)cc21,109% (active)
14,Cc1cccc(NC(=O)c2nc(S(=O)(=O)Cc3ccccc3)ncc2Cl)c1,84.8% (active)
15,O=C1CCCN2N=C(SCC(=O)Nc3ccc(Br)cc3)SC2=N1,10.7% (inactive)
16,O=C(NCCOc1cccnc1)c1ccc(OC2CCN(Cc3ccccn3)CC2)cc1,95.3% (active)
17,COCCNc1nc(N)c([N+](=O)[O-])c(N2CCCCCC2)n1,17.3% (inactive)
18,CC(C)c1ccc(Cc2nnc(NCCCO)[nH]c2=O)cc1,-13.1% (inactive)
19,C=CCc1cccc2cc(C(=O)Nc3ccc(NC(C)=O)cc3)c(=O)oc12,-30.5% (inactive)
20,CN(C)CCNC(=O)c1[nH]nc2c1CCc1ccccc1-2,-73.6% (inactive)
21,Nc1cc(N2CCCCCC2)c2nonc2c1[N+](=O)[O-],11% (inactive)
22,O=C(CN1CCN(c2ncccn2)CC1)Nc1ccccc1C(F)(F)F,-6.88% (inactive)
23,Cc1noc(C)c1/C=N/Nc1ccc2ccccc2n1,-146% (inactive)
24,CN(C(=O)c1cc2c(=O)n3ccccc3nc2s1)C1CCCCC1,-42.4% (inactive)

row,SMILES,inhibition
1,COc1ccc(C(=O)C2CCCN(S(=O)(=O)c3cccc(C)c3)C2)c(C)c1 (stereo not given),-3.32% (inactive)
2,N#Cc1cnn2cc(CCN3CCOCC3)c(-c3ccc(F)cc3)nc12,17% (inactive)
3,Cc1ccc(C(=O)NCCNC(=O)c2cnccn2)cc1,-3.06% (inactive)
4,CCCCCc1ccc(-c2ccc(C(=O)O)cc2)nc1,-19.1% (inactive)
5,COC(=O)COc1cccc2c(=O)n(CC(=O)NCc3ccccc3)ccc12,-24.3% (inactive)
6,CN(C)CCCN(C(=O)c1ccc(S(=O)(=O)N2CCCCCC2)cc1)c1nc2cc3c(cc2s1)OCCO3,-27.7% (inactive)
7,Cc1ccc(C(NC(=O)N2CCCC2)C(Cl)(Cl)Cl)cc1F (stereo not given),25.2% (inactive)
8,Cc1cccc(-c2nc(Nc3ccc(O)cc3)c3ccccc3n2)c1,2.9% (inactive)
9,CCN1CCN(c2cc3nc(C)n(Cc4ccccc4)c(=O)c3cc2NC(=O)c2ccccc2F)CC1,65.1% (active)
10,Cc1oc2c(F)c(F)c(F)c(F)c2c1S(=O)(=O)Nc1cccc(C(F)(F)F)c1,17.3% (inactive)
11,O=C(NC1CCCC1)C(c1ccc(N2CCOCC2)cc1)N(C(=O)c1ccco1)c1ccccc1F (stereo not given),-5.34% (inactive)
12,OCCN1CCN(C(=S)c2ccc(-c3ccccc3)cc2)CC1,88% (active)
13,COc1ccc(C2CC(=O)Nc3cc(C)c(C)cc32)c(OC)c1OC (stereo not given),22.4% (inactive)
14,Nc1nonc1-n1nnc(C(=O)N/N=C/c2ccccc2O)c1CN1CCCC1,14.3% (inactive)
15,COc1ccc(-c2nn(C)c(=O)c3ccccc23)cc1CNC(=O)C1CCCCC1,-1.05% (inactive)
16,Cc1ccc(C(=O)O)cc1NC(=O)c1ccc(Cn2nc(C)c(Cl)c2C)o1,-17.2% (inactive)
17,COc1cc(NC(=O)C2=C(C)OCCS2)c(Cl)cc1C(=O)NCCN1CCN(C)CC1,-14% (inactive)
18,CCOC(=O)C1=C(C)Nc2nc3ccccc3n2C1c1cccs1 (stereo not given),31.1% (inactive)
19,CCOc1cc2[nH]c(=S)n(Cc3ccc(C(=O)NCCOC)cc3)c(=O)c2cc1OCC,13.8% (inactive)
20,O=C(/C=C/c1cccc([N+](=O)[O-])c1)N1CCN(Cc2ccccc2)CC1,-15.7% (inactive)
21,CN(CC(=O)O)S(=O)(=O)c1ccc2oc3ccccc3c2c1,-11.7% (inactive)
22,CN1CCN(CCCNC(=O)c2ccc(/C=C3\Oc4ccccc4N(Cc4ccc(Cl)cc4)C3=O)cc2)CC1,96.5% (active)
23,CN1CN(C)c2ccc([N+](=O)[O-])c3cccc1c23,35.2% (inactive)
24,Cc1cc(Nc2ccc(Cl)cc2)nc(N2CCOCC2)n1,-19% (inactive)

row,SMILES,inhibition
1,Cc1csc2nc(O)c(C(=O)NCCN3CCOCC3)c(=O)n12,0.0631% (inactive)
2,COc1ccc(C)cc1N(CC(=O)N1CCCC1)S(=O)(=O)c1ccccc1,-6.96% (inactive)
3,Cc1cccn2c(=O)c3cc(C(=O)NCCN4CCOCC4)c(=N)n(Cc4cccnc4)c3nc12,97% (active)
4,CC(=O)c1c(C)[nH]c(C(=O)COC(=O)c2cccc(S(=O)(=O)N(C)c3ccccc3)c2)c1C,-1.07% (inactive)
5,CCOC(=O)c1sc(C)c2c1NC(C)(c1cccc3ccccc13)NC2=O (stereo not given),31.1% (inactive)
6,COc1ccccc1N1CCN(C(=O)c2cc(=O)c3cc(C)ccc3o2)CC1,-36.8% (inactive)
7,Cc1ccc2nc(-c3ccncc3)cc(C(=O)Nc3ccncc3)c2c1,5.38% (inactive)
8,COc1ccc(C(C)=O)cc1COc1ccc(Cl)c(C)c1,50.7% (inactive)
9,COc1ccc(Cl)cc1-n1c(=S)sc2c(=O)n(-c3ccc(F)cc3)c(SCC(=O)O)nc21,14.1% (inactive)
10,Clc1ccc(-c2cc(-c3ccccn3)on2)c(Cl)c1,108% (active)
11,CCOc1cc(N2CCOCC2)c(OCC)cc1NC(=O)c1cc(C)nc2ccccc12,7.38% (inactive)
12,NC(=O)C1CCN(Cc2nc3c(Br)cc(Br)cc3c(=O)[nH]2)CC1,31.8% (inactive)
13,CN(C)c1ccc(/C=N\S(=O)(=O)c2ccccc2)cc1,-6.91% (inactive)
14,O=C(NCc1cccnc1)C12CC3CC(CC(C3)C1)C2,16.2% (inactive)
15,COc1ccc2sc(N(CCCN(C)C)C(=O)c3ccc(S(=O)(=O)N(C)C4CCCCC4)cc3)nc2c1,-20% (inactive)
16,C/C=C/c1ccc(OCC(=O)OCC(=O)Nc2c(C)nn(-c3ccccc3)c2C)c(OC)c1,3.02% (inactive)
17,CCOc1ccc(C(C(=O)NC2CCCC2)N(C(=O)c2snc(C(N)=O)c2N)C2CCCC2)cc1 (stereo not given),1.96% (inactive)
18,CCc1ccc2c(c1)C1(NN=C(c3ccccc3)S1)C(=O)N2 (stereo not given),71.7% (active)
19,CC(C)[C@H](NC(=O)N1CCn2c1nc1ccccc12)C(=O)NC1CC1,-11.1% (inactive)
20,CCCCCCCCn1c2c(c(=N)c3c1CCC3)CCCC2,101% (active)
21,COc1ccc(CN(C)C(C)C(=O)NC2CCCc3ccccc32)cc1 (stereo not given),8.59% (inactive)
22,CC(C)(C)c1ccc(Oc2ccc(N)cc2)cc1,112% (active)
23,CC(=O)c1ccc(Oc2cc(C)nc(-n3nc(C)cc3C)n2)cc1,80.1% (active)
24,COc1cc(/C=N/N=C(\N)c2nonc2N)cc(OC)c1OC,-18.9% (inactive)

row,SMILES,inhibition
1,c1c2c(cc3sc(N4CCCCC4)nc13)OCCO2,107% (active)
2,Cc1ccc(NC(=O)COc2ccc(/C=C3/NC(=O)NC3=O)cc2)cc1,1.96% (inactive)
3,Cc1nnc(N/N=C/c2ccccn2)[nH]c1=O,117% (active)
4,CCOc1ccc2nc(N(CCCN(C)C)C(=O)c3ccc(C(=O)c4ccccc4)cc3)sc2c1,90.2% (active)
5,NS(=O)(=O)c1cccnc1Nc1cccc(Cl)c1,-2.47% (inactive)
6,CC1(C(=O)N/N=C/c2cc3c(cc2Br)OCO3)CC1(Br)Br (stereo not given),4.98% (inactive)
7,CCOC(=O)C1=C(c2ccc(OC)cc2)C(=O)c2ccccc2C1=O,-17.2% (inactive)
8,CC(C)(C)c1cc(C(=O)N/N=C/c2ccc([N+](=O)[O-])s2)n[nH]1,64% (active)
9,Oc1cccc(/C=N/Nc2ccc(Cl)nn2)c1O,-6.82% (inactive)
10,CCC(C)(C)c1ccc(Oc2ccc(NC(=O)COC(=O)C3=COCCO3)cc2)cc1,90.6% (active)
11,CC1CN/C(=C\C(=O)c2ccc(Br)cc2)C(=O)N1 (stereo not given),62% (active)
12,CN(c1ccc2nc3ccccc3c(=O)n2n1)C1CCCCC1,119% (active)
13,O=C(C[n+]1ccc2c(c1)nnn2-c1ccccc1)c1ccc(Cl)cc1,9.87% (inactive)
14,Cc1cc(C)n(-c2ccc(C(=O)O)cc2[N+](=O)[O-])n1,-5.9% (inactive)
15,CC12CCC(C(=O)N(c3cccc(Cl)c3)C1=O)C2(C)C (stereo not given),15.6% (inactive)
16,Nc1ccc2nn(-c3ccc(Cl)cc3)nc2c1,-27.3% (inactive)
17,O=C(c1ccc(OC2CCN(Cc3ccccn3)CC2)cc1)N1CCCCCC1,3.78% (inactive)
18,O=C(c1ccc(OC2CCN(C/C=C/c3ccc(F)cc3)CC2)cc1)N1CCCCC1,-17.6% (inactive)
19,Cc1onc(-c2ccccc2Cl)c1C(=O)NCCn1ccc2ccccc21,29.7% (inactive)
20,O=C(NCCN1CCOCC1)c1ccc(/C=C2\Sc3ccccc3N(Cc3ccc(F)cc3)C2=O)cc1,14% (inactive)
21,Cc1ccc(NC(=O)CCC(=O)c2ccc(Br)cc2)cc1,1.65% (inactive)
22,COc1cccc(Oc2ccc(N)cc2)c1,5.65% (inactive)
23,COc1ccc(-c2cn(-c3ccc(OC)cc3)c(=S)[nH]2)cc1,-129% (inactive)
